# Assay results as given in PubChem BioAssay (EPA / NIEHS).
# Inconclusive results are not listed. The source made the active and inactive calls. How the source made its calls, unless noted: active means hit-call score of the fitted dose curve at least 0.9, where 1 is the maximum; inactive means score below 0.9.
# Key:
# [1] = CCTE_Harrill_HTTr_Apoptosis_MCF7: CCTE's 6-hour Apoptosis Assessment for the High-Throughput Transcriptomics (HTTr) Platform, in MCF-7 cells cultured in DMEM + 10% fetal bovine serum, Harrill Lab (AID 2284011)
# Method in brief: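 Cells are dosed with test chemicals at eight concentrations and imaged 6 hours later for caspase-3/7 activity using a green fluorogenic detection reagent. Activity is fitted in both directions against DMSO controls.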
# [2] = CCTE_Harrill_HTTr_CellCount_MCF7: CCTE's Cell Proliferation Assessment for the High-Throughput Transcriptomics (HTTr) Platform, Harrill Lab (AID 2284012; active means hit-call score of the fitted dose curve at least 0.9, where 1 is the maximum;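 further: count of Hoechst-stained nuclei per well by high-content imaging in MCF-7 cells; cells exposed to compound for six hours; intended direction is loss of nuclei count meaning fewer cells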)
# Method in brief: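 For this full-screen endpoint, MCF-7 cultures received eight compound dilutions for six hours. Well nuclei counts from Hoechst imaging were analyzed relative to DMSO.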
# [3] = CCTE_Shafer_MEA_acute_burst_number: CCTE's Neural Acute Assay for Single-Electrode Bursts, Shafer Lab (AID 2284013)
# Method in brief: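 Burst totals were derived with adaptive spike detection (8x rms threshold) on filtered signals from rat cortical cultures; change relative to pre-treatment baseline after 40-min compound exposure (0.03-40 uM) was fitted in the negative direction against DMSO.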
# [4] = CCTE_Shafer_MEA_acute_per_burst_spike_number_mean: CCTE's Neural Acute Assay for Average Number of Spikes Per Burst, Shafer Lab (AID 2284015);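 further: hits are decreases in mean spikes per burst versus baseline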
# Method in brief: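 Percent change in mean spikes per single-electrode burst is compared between a 40 min baseline and a 40 min recording with compound (0.03-40 uM). Cultures were rat cortical neurons on MEA plates at DIV 13 or 15, recorded at 37 C, with DMSO as the negative control.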
# [5] = CCTE_Shafer_MEA_acute_interburst_interval_mean: CCTE's Neural Acute Assay for Mean Interburst Interval, Shafer Lab (AID 2284016);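 further: percent change of mean interburst interval versus each well's own pre-dose baseline; curves fitted for decrease in interburst interval relative to DMSO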
# Method in brief: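 Percent change in mean single-electrode interburst interval was calculated per well from 40 min recordings before and after compound (0.03-40 uM). Recordings were made at 37 C on rat cortical cultures at DIV 13 or 15, with spikes detected at 8x rms threshold.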
# [6] = CCTE_Shafer_MEA_acute_burst_percentage_mean: CCTE's Neural Acute Assay for Percentage of Spikes in a Burst, Shafer Lab (AID 2284017);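 on AC50: curve fitted for loss of signal so potency reflects decreased burst percentage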
# Method in brief: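 Well-level mean burst percentage from a 40-min recording after compound (0.03-40 uM) expressed as percent change from a 40-min baseline at 37C. Cultures: primary rat cortical neurons on MEA, dosed on DIV 13 or 15; fitted downward relative to DMSO.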
# [7] = CCTE_Shafer_MEA_acute_burst_percentage_std: CCTE's Neural Acute Assay for Standard Deviation of Burst Percentage, Shafer Lab (AID 2284018);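 further: fitted in the negative direction so actives lower burst percentage SD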
# Method in brief: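 Primary rat cortical neurons on 16-electrode MEA wells were recorded 40 min at baseline (DIV 13 or 15), then 40 min after compound (0.03-40 uM), at 37 C. Well value is SD across electrodes of spikes-in-bursts/total spikes; endpoint is percent change, DMSO-referenced.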
# [8] = CCTE_Shafer_MEA_acute_per_network_burst_spike_number_mean: CCTE's Neural Acute Assay for Average Number of Spikes in a Network Burst, Shafer Lab (AID 2284019);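 on AC50: curve fitted for loss of signal so actives reduce spikes per network burst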
# Method in brief: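 Acute exposure of rat primary cortical networks (DIV 13/15) on MEAs; adaptive spike detection at 8x rms noise, 37 C. Percent change in spikes per network burst after 40 min with compound (0.03-40 uM), negative direction vs DMSO.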
# [9] = CCTE_Shafer_MEA_acute_per_network_burst_spike_number_std: CCTE's Neural Acute Assay for Standard Deviation of Number of Spikes in a Network Burst, Shafer Lab (AID 2284020);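 further: fitted for decrease in spike-number SD versus DMSO so actives lower it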
# Method in brief: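 Acute MEA exposure, rat cortical neurons, 0.03-40 uM. Per-well % change versus own baseline; DMSO as negative control.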
# [10] = CCTE_Shafer_MEA_acute_per_network_burst_electrodes_number_mean: CCTE's Neural Acute Assay for Mean Number of Electrodes in a Network Burst, Shafer Lab (AID 2284021);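 further: curves fitted for decreases only so hits reduce electrodes per burst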
# Method in brief: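 Cultures of rat cortex neurons were exposed on DIV 13 or 15 to compounds at 0.03-40 uM in at least three wells each. Activity over 40 min before and 40 min after exposure at 37 C gave the percent change in electrodes per network burst.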
# [11] = CCTE_Shafer_MEA_acute_network_burst_percentage: CCTE's Neural Acute Assay for Percentage of Network Bursts, Shafer Lab (AID 2284022);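 further: curves fitted for loss so actives lower network burst percentage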
# Method in brief: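 Cortical neurons from rat were grown over microelectrode arrays and used on day 13 or 15 in vitro. Wells with at least 10 active electrodes received test chemical at 0.03-40 uM. Activity during 40 min of exposure was compared with the preceding 40-min baseline.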
# [12] = CCTE_Shafer_MEA_acute_cross_correlation_area: CCTE's Neural Acute Assay for Area of Cross Correlation, Shafer Lab (AID 2284024);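 further: area under pooled inter-electrode spike cross-correlation near zero lag as percent change from own baseline; curves fitted for loss of cross-correlation area so actives lower synchrony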;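 on outcome: rat primary cortical neuron networks on 48-well MEA at DIV 13 or 15 with 40 min exposure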
# Method in brief: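 Acute exposure of mature rat cortical networks (day 13 or 15 post-plating) to 0.03-40 uM compound. Spontaneous spiking on MEA, 40 min pre- and post-dose at 37 C.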
# [13] = CCTE_Shafer_MEA_acute_cross_correlation_HWHM: CCTE's Neural Acute Assay for Cross Correlation at Half Width at Half Maximum, Shafer Lab (AID 2284026);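 further: spontaneous network firing of rat primary cortical neurons on multiwell microelectrode arrays; percent change per well from pre-dose baseline in spike cross-correlogram half width; hits are a decrease in cross-correlogram half width relative to DMSO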
# Method in brief: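 Primary cortex (rat), MEA, DIV 13/15; compound 0.03-40 uM; 40 min pre + 40 min post at 37 C; spike threshold 8x rms; wells need ≥10 active electrodes; endpoint = % change in cross-correlogram HWHM vs baseline, DMSO negative control.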
# [14] = CCTE_Shafer_MEA_acute_synchrony_index: CCTE's Neural Acute Assay for Synchrony, Shafer Lab (AID 2284027);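 further: network synchrony index of spontaneous spiking in primary rat cortical neurons on MEAs; fitted for loss of signal so actives lower synchrony relative to DMSO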
# Method in brief: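 Acute exposure of rat primary cortical neurons (DIV 13 or 15) at 0.03-40 uM. Synchrony index, 40 min before vs after, as % change relative to DMSO control.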
# [15] = CCTE_Shafer_MEA_dev_firing_rate_mean: CCTE's Neural Network Formation Assay for Mean Firing Rate, Shafer Lab (AID 2284031);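 further: curve fitted for loss of firing so AC50 reflects decreased mean firing rate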
# Method in brief: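 Extracellular spike frequency, AUC over DIV 5–12 recordings, in rat cortical neuron MEA cultures dosed from plating; loss direction vs DMSO.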
# [16] = CCTE_Shafer_MEA_dev_per_burst_spike_percent: CCTE's Neural Network Formation Assay for Percent of Spikes in a Burst, Shafer Lab (AID 2284032);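 further: fitted as a decrease in burst spike percentage below DMSO baseline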
# Method in brief: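 Value is trapezoidal AUC over recordings on days 5, 7, 9 and 12 of the well-mean fraction of spikes falling in single-electrode bursts; rat cortical cultures exposed continuously from plating, treatment renewed DIV 5 and 9, fitted downward against DMSO.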
# [17] = molecular target: Estrogen receptor (Homo sapiens) (UniProt P03372); test: CCTE_Deisenroth_AIME_384WELL_LUC_Active: CCTE's 384-well Estrogen Receptor Transactivation Assay with AIME metabolic competence (ERTA luciferase; metabolism positive), Deisenroth Lab (AID 2284030; active means hit-call score of the fitted dose curve at least 0.9, where 1 is the maximum)
# Sequence of Estrogen receptor (Homo sapiens) (P03372 whole entry, looked up): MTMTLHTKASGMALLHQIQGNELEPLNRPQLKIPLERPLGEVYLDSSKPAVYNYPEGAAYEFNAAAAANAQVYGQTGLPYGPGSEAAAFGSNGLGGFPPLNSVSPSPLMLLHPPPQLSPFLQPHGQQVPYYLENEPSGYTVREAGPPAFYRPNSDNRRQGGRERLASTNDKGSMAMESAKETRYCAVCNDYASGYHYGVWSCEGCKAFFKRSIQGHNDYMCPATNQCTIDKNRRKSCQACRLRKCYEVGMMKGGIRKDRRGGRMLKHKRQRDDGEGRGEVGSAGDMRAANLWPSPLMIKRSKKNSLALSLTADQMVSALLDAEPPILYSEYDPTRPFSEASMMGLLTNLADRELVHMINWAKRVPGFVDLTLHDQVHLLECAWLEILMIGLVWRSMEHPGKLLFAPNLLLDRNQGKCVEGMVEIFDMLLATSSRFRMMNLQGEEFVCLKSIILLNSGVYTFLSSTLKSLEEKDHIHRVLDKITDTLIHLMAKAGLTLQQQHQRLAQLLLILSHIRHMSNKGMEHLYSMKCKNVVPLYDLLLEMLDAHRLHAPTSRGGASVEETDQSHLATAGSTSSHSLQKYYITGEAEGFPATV
# Method in brief: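 In this metabolism-positive format, a 2-hour exposure to alginate-immobilized rat S9 precedes a 24 hour luciferase transactivation readout in VM7Luc4E2 cells. Dosing spans 10 concentrations from 0.002 to 200 uM.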
# [18] = molecular target: Estrogen receptor (Homo sapiens) (UniProt P03372); test: CCTE_Deisenroth_AIME_384WELL_LUC_Inactive: CCTE's 384-well Estrogen Receptor Transactivation Assay without AIME metabolic competence (ERTA luciferase; metabolism negative), Deisenroth Lab (AID 2284038; active means hit-call score of the fitted dose curve at least 0.9, where 1 is the maximum;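 further: VM7Luc4E2 breast cells given medium preincubated 2 h with S9-free microspheres; hits raise estrogen receptor luciferase signal so potencies reflect agonists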)
# Method in brief: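 Metabolism-negative mode: AIME lids stamped in alginate-water, no hepatic S9. 2 h chemical incubation → medium onto VM7Luc4E2 ERTA, 24 h. Readout luciferase luminescence; gain-of-signal fit vs 17beta-estradiol. Conc. 0.002 - 200 uM.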
# [19] = CCTE_Deisenroth_AIME_384WELL_CTox_Inactive: Cytotoxicity Assessment (CTOX) in CCTE's 384-well Estrogen Receptor Transactivation Assay without AIME metabolic competence (metabolism negative), Deisenroth Lab (AID 2284039; active means hit-call score of the fitted dose curve at least 0.9, where 1 is the maximum;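 further: cell viability via live-cell protease substrate cleaved to fluorescent probe; cells exposed 24 h to medium preincubated 2 h with alginate-water beads without S9; loss of fluorescence signal means loss of viability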)
# Method in brief: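 Fluorescent protease-substrate viability readout after 24 h exposure of VM7Luc4E2 cells to conditioned medium. Chemicals (0.002–200 uM) first sat 2 h over alginate-water beads, no S9. Data fitted bidirectionally, loss of signal meaning viability loss.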
smiles,measurement,setting,value
COc1cc(C=O)ccc1OC(=O)C(C)C,outcome,[1],inactive
same,outcome,[2],inactive
same,outcome,[3],inactive
same,outcome,[4],inactive
same,outcome,[5],inactive
same,outcome,[6],inactive
same,outcome,[7],inactive
same,AC50,[8],3800 nM (active)
same,AC50,[9],3760 nM (active)
same,outcome,[10],inactive
same,outcome,[11],inactive
same,outcome,[12],inactive
same,outcome,[13],inactive
same,outcome,[14],inactive
CC(C)Oc1ccccc1O,outcome,[1],inactive
same,outcome,[2],inactive
CC(=O)[C@H]1CC[C@H]2[C@@H]3CC=C4C[C@@H](O)CC[C@]4(C)[C@H]3CC[C@]12C,outcome,[1],inactive
same,AC50,[3],14.4 nM (active)
same,outcome,[4],inactive
same,outcome,[5],inactive
same,AC50,[6],2980 nM (active)
same,outcome,[7],inactive
same,AC50,[8],15000 nM (active)
same,outcome,[9],inactive
same,outcome,[10],inactive
same,AC50,[11],26.7 nM (active)
same,AC50,[12],3 nM (active)
same,outcome,[13],inactive
same,AC50,[14],4.09 nM (active)
N#Cc1ccc(CC(=NNC(=O)Nc2ccc(OC(F)(F)F)cc2)c2cccc(C(F)(F)F)c2)cc1,outcome,[1],inactive
same,AC50,[15],363 nM (active)
same,AC50,[16],301 nM (active)
CCCCCCCCC=O,outcome,[1],inactive
same,outcome,[3],inactive
same,outcome,[4],inactive
same,outcome,[5],inactive
same,outcome,[6],inactive
same,outcome,[7],inactive
same,outcome,[8],inactive
same,outcome,[9],inactive
same,outcome,[10],inactive
same,outcome,[11],inactive
same,outcome,[12],inactive
same,outcome,[13],inactive
same,outcome,[14],inactive
CCCCCCCCCC=O,outcome,[1],inactive
same,outcome,[17],inactive
same,outcome,[18],inactive
CCC(=O)/C=C/C1C(C)=CCCC1(C)C (stereo unspecified),outcome,[19],inactive
CCCCC(CC)COC(=O)/C=C\C(=O)OCC(CC)CCCC (stereo unspecified),outcome,[1],inactive
same,outcome,[19],inactive
C=C[Si](OCC)(OCC)OCC,outcome,[3],inactive
same,outcome,[4],inactive
same,outcome,[5],inactive
same,outcome,[6],inactive
same,outcome,[7],inactive
same,outcome,[8],inactive
same,outcome,[9],inactive
same,outcome,[10],inactive
same,outcome,[11],inactive
same,outcome,[12],inactive
same,outcome,[13],inactive
same,outcome,[14],inactive
C=CCOC(=O)CCC1CCCCC1,outcome,[1],inactive
same,outcome,[3],inactive
same,outcome,[4],inactive
same,outcome,[5],inactive
same,outcome,[6],inactive
same,outcome,[7],inactive
same,outcome,[8],inactive
same,outcome,[9],inactive
same,outcome,[10],inactive
same,outcome,[11],inactive
same,outcome,[12],inactive
same,outcome,[13],inactive
same,outcome,[14],inactive
